From PubChem BioAssay (NCI)
Compounds without any hit were thinned out: in the full panel of roughly 83,000, 20% have a hit.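 Interpretation: 100, growth as untreated; towards 0, rising growth inhibition; 0, no net growth; 0 to -100, cell death. Compounds scoring below 10 were considered active.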 Values without a mark were called inactive. Calls of active or inactive are those of the source.

What follows are compounds tested on M14 melanoma (assay: NCI-60 one-dose screen, 48 h (100 = growth as untreated, 0 = no growth, -100 = all killed)). Details: 10 µM unless noted.

Row | SMILES | growth
1 | CN(C[C@H]1Cc2c(cccc2N2CCN(c3ncccn3)CC2)CN1)[C@H]1CCCc2cccnc21 | 53.7%
2 | COc1ccc(-c2cnoc2-c2ccc(OC)cc2O)cc1 | 14.9%
3 | COc1ccc(/C=N\NC(=O)CN2CCN(c3cc4c(cc3F)c(=O)c(C(=O)N/N=C/c3ccc(OC)c(OC)c3)cn4C3CC3)CC2)cc1OC | 20.3%
4 | C1=Cc2ccccc2N(c2nnc(-c3ccccc3)o2)c2ccccc21 | 100%
5 | COc1ccc(-c2nc3sc(-c4cc(OC)c(OC)c(OC)c4)nn3c2/C=C2/C(=O)Nc3ccc(F)cc32)cc1 | -53.4% (active)
6 | O=C(Oc1ccccc1[N+](=O)[O-])C1CCCN1C(=O)OCc1ccccc1 (centres undefined) | 93%
7 | CC(C)(C)OC(=O)NC(CSCc1ccccc1)C(=O)ON1C(=O)CCC1=O (centres undefined) | 104%
8 | O=S(=O)(NCCCNc1nccc(-n2ccc3cccnc32)n1)c1ccc(Br)cc1 | 110%
9 | COc1ccc(/C=C2\Oc3cc(OCCCN4CCCC4)ccc3C2=O)cc1 | 84.4%
10 | Cc1csc(NC(c2ccc(Br)cc2)c2c(C)nc3ccccn23)n1 (centres undefined) | 90.6%
11 | Cn1c(=O)cc(NC(=O)CN2CCN(c3cc4c(cc3F)c(=O)c(C(=O)O)cn4C3CC3)CC2)[nH]c1=O | 96.5%
12 | CC(C)(C)n1cc(-c2ccnc(NCCNS(=O)(=O)c3ccc(F)cc3)c2)c(-c2cccc(O)c2)n1 | 46.2%
13 | CC(C)(C)n1cc(-c2ccnc(NCCNS(=O)(=O)c3ccc(Cl)cc3)c2)c(-c2cccc(O)c2)n1 | 62.8%
14 | O=C1Nc2ccc3c(c2/C1=C\c1cc2c(cc1Br)OCO2)OCO3 | -6.52% (active)
15 | Cc1ccc(N2CCN(C(C)C(N)=O)CC2)cc1 (centres undefined) | 99.2%
16 | COc1cc(NC(N)=NCCC(C)(C)Oc2ccc(C(F)(F)F)cc2)ncc1C#N | -68.3% (active)
17 | CCc1ccc(-c2ccc(=O)n(-c3ccc(S(N)(=O)=O)cc3)n2)cc1 | 17.7%
18 | CC[N+](CC)=c1cc2oc3cc(N(C)C)ccc3nc-2cc1C | 18.2%
19 | COc1cccc(-c2nc3sccn3c2-c2ccnc(NCCCNS(=O)(=O)c3ccc(F)cc3)c2)c1 | 25.7%
20 | N[C@H]1CN(C(=O)c2cc3cc(Br)c(F)c(F)c3[nH]2)C[C@@H]1O | 97.2%

Row | SMILES | growth
21 | O=C(N/N=C/C=C\c1ccccc1)C(=O)N/N=C/C=C/c1ccccc1 | 107%
22 | O=C(O)COc1ccc(-c2cssc2=S)cc1 | 105%
23 | CCOC(=O)c1c(NS(=O)(=O)c2ccc(C)cc2)sc2c1CCC1(C2)OCCO1 | 104%
24 | Cc1nc2ncccc2nc1Nc1ccc(S(=O)(=O)Nc2ccccn2)cc1 | 97.5%
25 | Fc1ccc(Nc2ncnc3ccc(-c4cnc5[nH]ccc5c4)cc23)cc1Cl | 42.7%
26 | COc1ccc(C2C(C#N)=C(N)Oc3c2ccc2ccccc32)cc1 (centres undefined) | 30.2%
27 | COc1ccc(C(=O)N2NC(=O)/C(=C/c3cn(-c4ccccc4)nc3-c3ccccc3)N=C2c2ccccc2)cc1 | 110%
28 | C=C1C(=O)O[C@H]2[C@H]1CC/C(Cn1cc(CNC(=O)Cc3cn(C(=O)c4ccc(Cl)cc4)c4ccc(OC)cc34)nn1)=C\CC[C@@]1(C)O[C@@H]21 | -32.4% (active)
29 | CCCCC(CC)OC(=O)C(Br)CC (centres undefined) | 101%
30 | O=C1/C(=C/c2ccccc2)Oc2ccc(O)c(I)c21 | 98.5%
31 | COC(=O)c1cc2cc(-c3ccc(OC)cc3)cnc2[nH]1 | 14.3%
32 | c1coc(CNc2ccnc(Nc3ccc(OCCN4CCCCC4)cc3)n2)c1 | 102%
33 | COc1ccc2[nH]c(C(=O)OCc3ccc4c(Cl)cc(Cl)c(O)c4n3)cc2c1 | -78.2% (active)
34 | CCOC(=O)C1CCNC(=O)C1=O (centres undefined) | 108%
35 | O=C(O)C1CCCCN1c1nc(Cl)nc(Cl)n1 (centres undefined) | 108%
36 | C=C1CCC2C(C)(CO)C(O)CCC2(C)C1CC(NCc1ccccc1)C1=CCOC1=O (centres undefined) | 97.3%
37 | CCCCCCCCCCCC(=O)NCCC[N+](C)(C)CC(=O)[O-] | 98.6%
38 | CN(CCCCCl)P(=O)(OCc1ccc([N+](=O)[O-])o1)C(F)(F)C[C@H](NC(=O)CNC(=O)c1ccc(N=[N+]=[N-])cc1)C(=O)NCCc1ccc(O)cc1 (some centres undefined) | 90%
39 | NC(N)=Nc1nc2ccccc2o1 | 80%
